TNF necrop inh: inhibitors of TNF-alpha triggered necroptosis, primary screen, cell-based, Jurkat FADD-/-, single concentration. Jurkat FADD-/- TNF necroptosis rescue, ATP luminescence, 24 h; 0 = TNF only, 100 = no-TNF cells. activation (protection from cell death), % at 10 µM. 220,000 tested, 0.068% active. AID 463075, 2010;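 active means activation, meaning protection from cell death, of at least 50% relative to plate controls; inactive means activation below 50%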;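 further: necroptosis triggered by 40 ng/mL TNF-alpha added together with compound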
L929 necroptosis: inhibitors of zVAD-triggered necroptosis, primary screen, L929 cells. L929 zVAD necroptosis rescue, ATP luminescence, 24 h; with zVAD 60 µM. viability rescue, % at 10 µM. 220,000 tested, 0.38% active;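 active means activation, scaled between plate controls, above about 75%, limit read from the data; inactive means activation under that limit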;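 further: 0% = zVAD with DMSO and 100% = DMSO alone without zVAD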
S1P4 agonist: S1P4 receptor agonists, primary screen, cell-based; Sphingosine 1-phosphate receptor 4 (Homo sapiens), O95977; S1P4-expressing cell line, agonist reporter assay; activation, % at 4.98 µM; 220,000 tested, 0.35% active; in the data active means activation above about 11%;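 further: 0% = DMSO vehicle and 100% = reference agonist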
HSV replic up: enhancers of HSV replication in host cells, fold increase, host cell viability; maximum fold increase; 220,000 tested, 0.005% active; AID 1956, 2009; HSV replication augmentation in cells; in the data active means maximum fold increase above about 1.5; tested in PC3 cells
S1P4 antagonist: S1P4 receptor antagonists, primary screen, cell-based | 220,000 tested, 0.26% active | S1P4-expressing cells, antagonist mode, reporter read-out | inhibition, % at 4.98 µM | Sphingosine 1-phosphate receptor 4 (Homo sapiens), O95977; in the data active means inhibition above about 29%;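 further: 0% = wells stimulated with agonist and 100% = vehicle wells without agonist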
Hsp70 act: Hsp70 transcriptional activators, primary screen, cell-based, HeLa, Hsp70 promoter luciferase, luminescence, 10 µM; 200,000 tested, 0.04% active; HeLa Hsp70 promoter luciferase reporter; scaled: vehicle 0, proteasome-inhibitor control 100%; activation, % at 10 µM;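 active means activation above the mean across all tested compounds plus 3 SD, cutoff set per campaign, cut at about 5.5% in these data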;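 further: 100% = MG132 at 30 µM as the positive control and 0% = DMSO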
S1P4 ag conf: S1P4 receptor agonists, retest, confirmation, cell-based, high throughput; S1P4 agonist cell-based reporter assay; 740 tested, 7% active; activation, % at 4.98 µM; shares compounds with S1P4 agonist; in the data active means activation above about 12%;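 further: 0% = vehicle and 100% = full reference agonist response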
S1P1 agonist: S1P1 receptor agonists, human, counter-screen for S1P4 agonist project, cell-based; S1P1 agonist cell-based assay, activation; shares compounds with S1P4 agonist; activation, % at 4.98 µM; 740 tested, 4% active; AID 1563, 2009; in the data active means activation above about 21%;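 further: 0% = vehicle wells and 100% = reference agonist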
Target sequence (P21453 whole entry, looked up): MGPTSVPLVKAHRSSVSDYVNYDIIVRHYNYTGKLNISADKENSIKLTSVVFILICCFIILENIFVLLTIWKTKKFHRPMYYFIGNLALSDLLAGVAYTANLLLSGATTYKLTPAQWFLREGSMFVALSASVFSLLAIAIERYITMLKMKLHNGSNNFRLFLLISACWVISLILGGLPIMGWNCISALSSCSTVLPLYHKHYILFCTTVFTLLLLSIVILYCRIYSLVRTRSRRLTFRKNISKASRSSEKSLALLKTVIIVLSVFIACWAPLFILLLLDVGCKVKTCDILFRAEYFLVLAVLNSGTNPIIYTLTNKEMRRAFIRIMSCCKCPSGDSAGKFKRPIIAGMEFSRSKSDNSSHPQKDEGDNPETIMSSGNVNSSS
Starred values were filed as active, the others as inactive; i = inactive; · = no result given. In the library only some 1% were active in any assay of this set; here they are far more common.

SMILES	TNF necrop inh	L929 necroptosis	S1P4 agonist	HSV replic up	S1P4 antagonist	Hsp70 act	S1P4 ag conf	S1P1 agonist
O=c1[nH]c2ccccc2c(O)c1-c1cc2ccccc2oc1=O	-0.8	-0.1	1.3	i	-15.3	-0.2	·	·
CC(=O)Oc1cc2oc(=O)c3c(c2cc1Cl)CCC3	-0.5	-0.7	15.3*	i	-14.1	-0.1	0.7	-5.0
Cc1cc(C(=O)CSc2nc3ccccc3c(=O)n2C)c(C)n1CC1CCCO1 (stereo not drawn)	-14.6	-0.6	196.0*	i	-28.6	0.4	-1.8	2.8
Cc1cc(C)c2sc(NNC(=O)C3COc4ccccc4O3)nc2c1 (stereo not drawn)	-2.5	·	20.9*	·	-4.5	0.4	-1.5	5.2
CC1(C)CCC23CC[C@]4(C)C(OC2=O)(C3C1)[C@H]1O[C@H]1C1[C@@]2(C)CC[C@@H](O)C(C)(C)C2CC[C@]14C (stereo partly drawn)	·	·	·	i	·	·	·	·
COc1ccc(C2=NN(C(=O)CN3CCCC3)C(c3ccc(OC)cc3)C2)cc1 (stereo not drawn)	-0.4	-0.4	39.5*	i	11.7	·	-1.8	-7.9
Cn1cc(C2CC(c3ccccc3)=NN2C(=O)c2ccccc2)c2ccccc21 (stereo not drawn)	-0.9	1.3	12.9*	i	-15.1	-0.4	-3.0	0.5
OCCOCCNc1ncnc2c1cnn2-c1ccc(Cl)cc1	-0.5	-0.3	67.8*	i	10.1	-0.1	0.2	7.8
COc1ccccc1C1(O)CCN(CC(=O)Nc2nc(-c3ccccc3)cs2)CC1	1.7	20.4	21.4*	i	-14.6	-0.1	-1.5	4.3
COc1ccc(C2c3cc(OC)c(OC)cc3CCN2C2CC(=O)N(c3ccccc3)C2=O)cc1OC (stereo not drawn)	-0.1	-0.6	18.1*	i	-2.5	-0.2	0.0	-3.1
CC(C)NC(=O)C1COc2ccccc2O1 (stereo not drawn)	0.9	4.9	63.9*	i	-11.8	-0.2	-2.0	-1.7
Cc1nc(SCC(=O)NC2CCCC2)[nH]c(=O)c1Cc1ccccc1	0.3	0.0	50.8*	i	-4.5	-0.3	-1.7	-6.0
O=C(Nc1ccc(Cl)cc1)N1CCN(c2ccccc2)CC1	1.2	-0.1	1.2	i	-20.1	0.1	·	·
CC(C)CN1CCC(CNC(=O)CCc2nnc(Cc3c[nH]c4ccccc34)o2)CC1	1.3	4.7	0.1	i	-13.0	-0.3	·	·
CCOC(=O)c1cc2c(=O)n3ccccc3nc2n(CCCOC)c1=NC(=O)C(C)(C)C	-1.6	-0.3	15.6*	i	-14.0	-0.4	2.2	5.5
Cc1ccc(C2Nc3ccccc3-c3nc4ccccc4n32)o1 (stereo not drawn)	-0.6	0.0	11.6*	i	-11.5	-0.1	-1.9	1.9
O=C(NC12CC3CC(CC(C3)C1)C2)c1ccc(N2CCNCC2)c([N+](=O)[O-])c1	-11.7	18.3	-0.4	i	-3.8	·	·	·
COc1ccc(Cl)cc1C(=O)Nn1cnc2ccccc2c1=O	-0.3	-0.1	137.0*	i	-13.9	0.0	-2.5	-0.1
CC(=O)Nc1cccc(NC(=O)Nc2cccc(Cl)c2C)c1	-0.4	1.3	-0.1	i	-14.7	-0.2	·	·
CCOC(=O)CSC1=Nc2ccccc2C2=NC(CC(=O)NCc3ccc(OC)cc3)C(=O)N12 (stereo not drawn)	0.1	-1.1	1.3	i	-11.4	0.0	·	·
Cc1ccc(-n2c(SCC(=O)N3CC(=O)Nc4ccccc43)nc3ccccc3c2=O)cc1	-2.9	0.1	26.7*	i	1.5	-0.5	-2.4	-7.9
CC(=O)Nc1ccc(N=Cc2nc(-c3ccc(C)cc3)oc2O)cc1	-4.6	-0.4	1.1	i	-3.1	-0.3	·	·
CCC(C)(C(=O)NC1CCCCC1)N(Cc1cccs1)C(=O)c1ccccn1 (stereo not drawn)	0.9	0.6	44.7*	i	3.5	0.2	-1.8	-1.1
Cc1cccc(C)c1-n1c(SCC(=O)N2CC(=O)Nc3ccccc32)nc2ccccc2c1=O	-5.4	-0.6	1.5	i	-9.7	-0.2	·	·
COc1cccc(NC(=O)CSc2nnc(Cc3cccs3)n2-c2ccc(C)cc2)c1	-0.9	-0.2	13.0*	i	-2.7	-0.2	-2.2	-5.0
SMILES	TNF necrop inh	L929 necroptosis	S1P4 agonist	HSV replic up	S1P4 antagonist	Hsp70 act	S1P4 ag conf	S1P1 agonist
CC1=C(C(=O)c2ccccc2)C(c2ccc(N3CCOCC3)cc2)NC(=O)N1 (stereo not drawn)	-1.8	2.8	-0.3	i	3.1	-0.3	·	·
COc1ccc2sc(NC(C)=O)nc2c1	-0.1	56.7	0.3	i	-1.0	0.1	·	·
CCCCOC(=O)Cn1cnc2ccc(Br)cc2c1=O	13.0	0.1	2.5	i	-18.0	0.2	·	·
O=C(COC(=O)CSc1cccc2cccc(Cl)c12)Nc1ncc(C(F)(F)F)cc1Cl	0.5	0.7	-1.0	i	-4.8	-0.1	·	·
CCCCNC(=O)Cc1ccc(Br)cc1	12.4	30.4	13.2*	i	-14.8	-0.1	-1.9	-2.6
Cc1cccc(N(CC(=O)Nc2cccnc2)S(C)(=O)=O)c1	5.6	0.2	-0.8	i	-6.4	·	·	·
COc1ccc([N+](=O)[O-])cc1NC(=O)Cc1ccc(Cl)cc1	-4.5	0.8	14.6*	i	-5.6	-0.1	-0.8	-7.9
C/C(CC1CC(COCC(C)C)OC1=O)=N\NC(N)=S (stereo not drawn)	-0.3	0.6	12.7*	i	-9.1	-0.4	-1.6	-0.6
CCOC(=O)/C=c1\s/c(=C\c2sccc2C)c(=O)n1CC(=O)NCc1ccc(C)cc1	-0.6	-0.3	-0.7	i	-3.1	0.0	·	·
COc1ccc(CC2(CO)CCN(Cc3ccncc3)CC2)cc1	2.2	2.8	1.8	i	-27.9	-0.1	·	·
CC(=O)C1=C(C)NC(SCC(=O)c2ccc(Cl)cc2Cl)=C(C#N)C1c1ccco1 (stereo not drawn)	-2.5	0.4	23.6*	i	-30.5	0.4	25.9*	-8.0
Cc1ccc(N2CCN(CCCCN3C(=O)C4CCCN4C3=O)CC2)cc1 (stereo not drawn)	1.2	-0.1	0.4	i	-5.5	-0.2	·	·
COc1ccc(CC2(CO)CCN(Cc3cnn(C)c3C)CC2)cc1	1.6	-0.1	17.4*	i	7.9	-0.2	-1.3	-8.5

Screening results: PubChem BioAssay, several laboratories
